Reference: PubChem BioAssay (Tox21)
“And” between values parts separate entries of the source, which are not always exact repeats. Equal values may be shown once. Records with an inconclusive call do not appear. Where a call stands in place of a potency, no number is given. Some compounds were tested as several samples or in several runs, with calls that do not always agree. The source made the active and inactive calls. Unless noted, calls come from the whole dose curve; as a rule, active = well fitted curve in the direction sought with a large enough effect in the repeat runs; inconclusive = weak or mixed curves; inactive = no such curve, though single readings can be large; an effect the other way counts as inactive or inconclusive.

How the values were obtained:
[1] = A CellTox Green Cytotoxicity Assay to monitor cytotoxicity in HepG2 cells - 8 hour (AID 1224890); note: nearly all actives have a fitted effect of over 45% in size
In short: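 Nonlytic assay: viable cells exclude the dye, so fluorescence scales with cell death. HepG2 at 600 cells/well, compounds added after 5 h, signal read across 40 h.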

[2] = qHTS assay to identify small molecule antagonists of the estrogen receptor alpha (ER-alpha) signaling pathway using the BG1 cell line in the presence of 0.1 nM 17-beta-estradiol - cell viability counter screen (AID 1259241); note: nearly all actives have a fitted effect of over 40% in size; note: potency is the fitted concentration of half-maximal effect
In short: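 Live-cell protease activity (CellTiter-Fluor fluorescence, 30 min) was read in the same wells after VM7Luc4E2 cells had been exposed to compounds with 0.1 nM 17beta-estradiol for 22 hr at 37C.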

[3] = qHTS assay to identify small molecule antagonists of the androgen receptor (AR) signaling pathway using the MDA cell line in the presence of 0.5 nM R1881 - cell viability counter screen (AID 1259242); note: nearly all actives have a fitted effect of over 45% in size; note: potency is the fitted concentration of half-maximal effect
In short: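 R1881 at 0.5 nM final stimulated MDA-kb2 cells during 16 hr compound treatment at 37C. Cytotoxicity read: CellTiter-Fluor fluorescence after 30 min.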

[4] = target: Estrogen receptor (Homo sapiens) (UniProt P03372); test: qHTS assay to identify small molecule antagonists of the estrogen receptor alpha (ER-alpha) signaling pathway using the BG1 cell line in the presence of 0.1 nM 17-beta-estradiol (AID 1259244); note: nearly all actives have a fitted effect of over 50% in size
Sequence of Estrogen receptor (Homo sapiens) (P03372 whole entry, looked up): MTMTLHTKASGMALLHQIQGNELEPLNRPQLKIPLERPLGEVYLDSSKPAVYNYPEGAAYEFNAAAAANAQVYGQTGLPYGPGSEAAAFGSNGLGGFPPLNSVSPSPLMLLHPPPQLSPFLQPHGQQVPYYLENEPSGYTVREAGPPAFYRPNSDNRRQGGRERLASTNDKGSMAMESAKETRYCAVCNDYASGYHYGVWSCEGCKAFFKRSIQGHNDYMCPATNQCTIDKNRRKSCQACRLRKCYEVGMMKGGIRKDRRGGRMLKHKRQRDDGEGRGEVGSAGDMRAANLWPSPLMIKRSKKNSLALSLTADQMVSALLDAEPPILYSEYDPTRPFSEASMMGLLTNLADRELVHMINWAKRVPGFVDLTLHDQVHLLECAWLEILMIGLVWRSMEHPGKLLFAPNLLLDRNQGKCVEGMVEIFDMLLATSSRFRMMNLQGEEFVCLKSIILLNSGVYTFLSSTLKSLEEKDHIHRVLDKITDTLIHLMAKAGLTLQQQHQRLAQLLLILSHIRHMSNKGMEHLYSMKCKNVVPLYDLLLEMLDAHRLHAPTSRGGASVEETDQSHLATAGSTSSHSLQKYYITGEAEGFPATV
In short: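 VM7Luc4E2; 4xERE-luciferase; 0.1 nM E2 final; 22 h co-incubation, 37C; ONE-Glo luminescence after 30 min at room temperature.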

[5] = qHTS assay to identify small molecule HDAC inhibitors (AID 1259364); note: potency is the fitted concentration of half-maximal effect;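 note: wild-type HCT-116 cells with endogenous class I/II HDAC activity; nearly all actives have a fitted effect of over 45% in size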
In short: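 Relative class I and II HDAC activity is taken from the luminogenic signal in HCT-116 cells, with compound exposure 2 hr and reagent development 30 min at room temperature.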

[6] = qHTS assay to identify small molecule HDAC inhibitors - cell viability counter screen (AID 1259365); note: series mostly up to about 92 µM; nearly all actives have a fitted effect of over 50% in size
In short: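 HCT-116 (wild type), 1,500 cells/well, overnight 37C/5% CO2; compound in DMSO 2hr; CellTiter-Glo 30min RT; luminescence read.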

[7] = qHTS assay to identify small molecule agonists of the sonic hedgehog signaling (Shh) pathway - cell viability counter screen (AID 1259366); note: nearly all actives have a fitted effect of over 50% in size; note: potency is the fitted concentration of half-maximal effect
In short: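 CellTiter-Fluor fluorescence read-out, 1 hr at 37C, added after 23hr compound exposure. Cells: 3T3 Gli1-Luc, an NIH/3T3 clone with stably integrated Gli1-Luc reporter, plated 4hr before compound.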

[8] = qHTS assay to identify small molecule antagonists of the sonic hedgehog signaling (Shh) pathway - cell viability counter screen (AID 1259367); note: nearly all actives have a fitted effect of over 55% in size; note: potency is the fitted concentration of half-maximal effect
In short: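 After a 4 hr settling period, 3T3 Gli1-Luc cells were treated with DMSO-dissolved chemicals and conditioned medium, kept 24 hr at 37C in 5% CO2, and assayed for viability by CellTiter-Fluor fluorescence following 1 hr reagent incubation.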

[9] = qHTS assay to identify small molecule phospholipidosis (PLD) inducers (AID 1259344; active = well fitted curve in the direction sought with a large enough effect; an effect the other way counts as inactive or inconclusive)
In short: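 HepG2 cells grown on collagen I take up LipidTOX Red while exposed to compound for 24 h; after fixation they are imaged at 20x and pit metrics are extracted.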

[10] = target: Androgen receptor (Homo sapiens) (UniProt P10275); test: qHTS assay to identify small molecule antagonists of the androgen receptor (AR) signaling pathway using the MDA cell line in the presence of 0.5 nM R1881 (AID 1259243); note: nearly all actives have a fitted effect of over 50% in size; note: potency is the fitted concentration of half-maximal effect
Sequence of Androgen receptor (Homo sapiens) (P10275 whole entry, looked up): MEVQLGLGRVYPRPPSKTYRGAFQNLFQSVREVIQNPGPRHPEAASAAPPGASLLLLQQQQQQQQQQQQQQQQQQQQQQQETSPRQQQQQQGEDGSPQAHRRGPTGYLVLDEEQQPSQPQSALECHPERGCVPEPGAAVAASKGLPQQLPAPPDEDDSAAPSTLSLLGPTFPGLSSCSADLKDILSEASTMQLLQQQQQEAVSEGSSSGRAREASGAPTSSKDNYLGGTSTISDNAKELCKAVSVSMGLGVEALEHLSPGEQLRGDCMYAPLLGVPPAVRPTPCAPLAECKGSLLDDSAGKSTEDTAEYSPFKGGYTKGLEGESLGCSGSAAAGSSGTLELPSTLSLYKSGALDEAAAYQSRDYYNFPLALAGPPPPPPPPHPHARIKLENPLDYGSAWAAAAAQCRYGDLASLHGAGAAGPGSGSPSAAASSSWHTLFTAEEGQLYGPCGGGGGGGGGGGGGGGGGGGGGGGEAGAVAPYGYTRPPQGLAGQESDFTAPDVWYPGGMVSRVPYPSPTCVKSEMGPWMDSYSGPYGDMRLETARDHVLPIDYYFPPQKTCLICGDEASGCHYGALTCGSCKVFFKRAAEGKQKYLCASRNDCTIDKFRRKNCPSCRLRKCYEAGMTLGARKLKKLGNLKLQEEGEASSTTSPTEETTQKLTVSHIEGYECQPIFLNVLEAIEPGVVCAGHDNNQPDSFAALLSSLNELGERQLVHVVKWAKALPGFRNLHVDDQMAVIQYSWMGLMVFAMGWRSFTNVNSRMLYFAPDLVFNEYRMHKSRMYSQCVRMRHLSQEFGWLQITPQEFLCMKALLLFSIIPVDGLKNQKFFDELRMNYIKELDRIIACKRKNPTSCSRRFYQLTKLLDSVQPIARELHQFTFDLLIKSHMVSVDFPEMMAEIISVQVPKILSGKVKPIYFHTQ
In short: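 We exposed MDA-kb2 cells to compounds under 0.5 nM R1881 stimulation for 16 hr at 37C and quantified MMTV-driven luciferase by luminescence.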

SMILES | outcome [1] | Potency [2] | Potency [3] | Potency [4] | Potency [5] | outcome [6] | Potency [7] | Potency [8] | outcome [9] | Potency [10]
COCCCN | inactive | inactive | inactive | inactive | inactive | inactive | inactive | inactive |  | 
CN(C)c1ccc(O)c2c1C[C@H]1C[C@H]3[C@H](N(C)C)C(=O)C(C(N)=O)=C(O)[C@@]3(O)C(=O)C1=C2O | inactive | inactive | inactive | inactive | inactive |  | inactive | inactive | inactive | 
CC(C)(Oc1ccc(CCNC(=O)c2ccc(Cl)cc2)cc1)C(=O)O | inactive | inactive | inactive | inactive | inactive | inactive | inactive | inactive | inactive | 
OC1C(O)C(O)C(O)C(O)C1O (configuration not stated) | inactive | inactive | inactive | inactive | inactive | inactive | inactive | inactive | inactive | 
CC(=O)CC(C)(C)O | inactive | inactive | inactive | inactive | inactive | inactive | inactive | inactive |  | inactive
CCNc1ccccc1 | inactive | inactive | inactive |  | inactive | inactive | inactive | inactive |  | inactive
COc1ccccc1OCC(O)CO (configuration not stated) | inactive | inactive | inactive |  | inactive | inactive | inactive | inactive | inactive | inactive
O=C(O)c1cc2ccccc2cc1O | inactive | inactive | inactive | inactive | 27.1 µM (active) and 24.3 µM (active) |  | inactive | inactive |  | inactive
CCCCCCCCCCO | inactive | inactive | inactive | inactive | inactive | inactive | inactive | inactive |  | 
COc1ccc([N+](=O)[O-])cc1N | inactive | inactive | inactive | inactive | inactive | inactive | inactive | inactive |  | 
CC(=O)c1ccc(O)cc1 | inactive | inactive | inactive | inactive | inactive | inactive | inactive | inactive |  | 
C=C(C)C(=O)OCC(C)C | inactive | inactive | inactive | inactive | inactive | inactive | 27.7 µM (active) and inactive | 7.8 µM (active) and inactive |  | 
COc1cc(OC)c(C(=O)CCCN2CCCC2)c(OC)c1 | inactive | inactive | inactive |  | inactive |  | inactive | inactive | inactive | inactive
CCO[Si](CCCN)(OCC)OCC | inactive | inactive | inactive | inactive | inactive | inactive | inactive | inactive |  | 
CCCCCCCCCCCCCCCCO | inactive | inactive | inactive | inactive | inactive | inactive | inactive | inactive | inactive | 
O=C(O)c1ccc(C(=O)O)c(C(=O)O)c1 | inactive | inactive | inactive | inactive | inactive | inactive | inactive | inactive |  | inactive
COc1ccc(N)c(C)c1 | inactive | inactive | inactive | inactive | inactive | inactive | inactive | inactive |  | 
O=C1CCCC1 | inactive | inactive | inactive | inactive | inactive | inactive | inactive | inactive |  | 
CC1(C)CC(N)CC(C)(CN)C1 (configuration not stated) | inactive | inactive | inactive | inactive | inactive | inactive | inactive | inactive |  | 
CCOC(=O)n1ccn(C)c1=S | inactive | inactive | inactive | inactive | inactive | inactive | inactive | inactive | inactive | 
OCc1cccc(Oc2ccccc2)c1 | inactive | inactive | inactive |  | inactive |  | inactive | inactive |  | 31.1 µM (active)
CCOCC(=O)O | inactive | inactive | inactive | inactive | inactive | inactive | inactive | inactive |  | 
OCc1ccccc1 | inactive | inactive | inactive | inactive | inactive | inactive | inactive | inactive | inactive | inactive
CC(CCO)CC(C)(C)C (configuration not stated) | inactive | inactive | inactive | inactive | inactive |  | inactive | inactive |  | inactive
CC(=O)OCc1ccccc1 | inactive | inactive | inactive | inactive | inactive | inactive | inactive | inactive |  | inactive
O=c1[nH]cnc2[nH]ncc12 | inactive | inactive | inactive | inactive | inactive | inactive | inactive | inactive | inactive | 

SMILES | outcome [1] | Potency [2] | Potency [3] | Potency [4] | Potency [5] | outcome [6] | Potency [7] | Potency [8] | outcome [9] | Potency [10]
Nc1nc(N)nc(-c2ccccc2)n1 | inactive | inactive | inactive | inactive | inactive | inactive | inactive | inactive |  | 
CN/C(=C\[N+](=O)[O-])NCCSCc1csc(CN(C)C)n1 | inactive | inactive | inactive |  | inactive | inactive | inactive | inactive | inactive | inactive
CC1(C)NC(=O)NC1=O | inactive | inactive | inactive | inactive | inactive | inactive | inactive | inactive |  | 
O=S(=O)(O)c1ccc(N=Nc2c(O)ccc3cc(S(=O)(=O)O)ccc23)cc1 | inactive | 30.8 µM (active) and 27.3 µM (active) | 54.7 µM (active) and 27.3 µM (active) | inactive | inactive | inactive | 30.8 µM (active) and 30.6 µM (active) | 27.4 µM (active) and 27.3 µM (active) |  | 
CCCCCCCO | inactive | inactive | inactive | inactive | inactive | inactive | inactive | inactive |  | 
CSc1ccc(Cl)cc1 | inactive | inactive | inactive | inactive | inactive | inactive | inactive | inactive |  | inactive
Cc1ccc(C(C)C)c(O)c1 | inactive | inactive | inactive | inactive | inactive | inactive | inactive | inactive | inactive | 
CC(=O)Oc1ccc(C)cc1 | inactive | inactive | inactive | inactive | inactive | inactive | inactive | inactive | inactive | inactive
Brc1ccc(Br)c(Br)c1 | inactive | inactive | inactive | inactive | inactive | inactive | inactive | inactive |  | 
Nc1ccc(Cl)c(N)c1 | inactive | inactive | inactive | inactive | inactive | inactive | inactive | inactive |  | 
CCCCCC(=O)O | inactive | inactive | inactive | inactive | inactive |  | inactive | inactive |  | inactive
CCO[Si](CCC#N)(OCC)OCC | inactive | inactive | inactive | inactive | inactive |  | inactive | inactive |  | 
CCCOC(=O)c1ccccc1 | inactive | inactive | inactive |  | inactive | inactive | inactive | inactive | inactive | 
CN(C)c1ccc(Cc2ccc(N(C)C)cc2)cc1 | inactive | inactive | inactive |  | inactive |  | inactive | inactive |  | 
CCNC(=S)NCC | inactive | inactive | inactive | inactive | inactive |  | inactive | inactive |  | 
NC(=S)NNC(N)=S | inactive | inactive | inactive |  | inactive | inactive | inactive | inactive |  | 
CC(C)(C#N)c1cc(Cn2cncn2)cc(C(C)(C)C#N)c1 | inactive | inactive | inactive |  | inactive | inactive | inactive | inactive | inactive | 
C=C(C)CNCC | inactive | inactive | inactive |  | inactive | inactive | inactive | inactive |  | 
CCOCCOCCOCCO | inactive | inactive | inactive |  | inactive |  | inactive | inactive |  | 
CC(CCl)OP(=O)(OC(C)CCl)OC(C)CCl (configuration not stated) | inactive | inactive | inactive | inactive | inactive | inactive | inactive | inactive |  | 
CC(C)OC(=O)COc1ccc(Cl)cc1Cl | inactive | inactive | inactive | inactive | inactive | inactive | inactive | inactive |  | 
C=C(C)[C@H]1CC=C(C)C(=O)C1 | inactive | inactive | inactive |  | inactive | inactive | inactive | inactive |  | 
Cc1ccc([N+](=O)[O-])cc1S(=O)(=O)O | inactive | inactive |  | inactive | inactive | inactive | inactive | inactive |  | inactive
CCCCCCCC=O | inactive | inactive | inactive | inactive | inactive |  | inactive | inactive |  | 
C=CC(C)CCCC(C)(C)O (configuration not stated) | inactive | inactive | inactive | inactive | inactive |  | inactive | inactive |  | 
